Test results: PubChem BioAssay (NCATS)
Results filed as inconclusive are left out. Active and inactive are the calls of the source. Unless noted, calls come from the whole dose curve; as a rule, active = well fitted curve in the direction sought with a large enough effect; inconclusive = small, poorly fitted or top-dose-only effect, or another doubt; inactive = no such curve, though single readings can be large; an effect the other way counts as inactive or inconclusive.

Experiments:
[1] = biological target: Estrogen receptor (Homo sapiens) (UniProt P03372); test: qHTS assay for small molecule antagonists of estrogen receptor alpha signaling (AID 588513; active = well fitted curve in the direction sought with a large enough effect in the signal ratio, with a control signal flat, not every such curve was filed as active; the % refers to the signal ratio; note: % is set by controls: 0 for no effect and ±100 for the full control effect)
Procedure, shortened: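 Antagonist mode: inhibition of 0.5 nM 17-beta-estradiol-driven beta-lactamase reporter in HEK 293 ER-alpha-UAS-bla cells, 18 h at 37C, CCF4 readout after 2 h at RT. Normalised to estradiol and DMSO; titration fitted to Hill.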

[2] = biological target: Estrogen receptor (Homo sapiens) (UniProt P03372); test: qHTS assay for small molecule agonists of estrogen receptor alpha signaling (AID 588514; calls by dose curve;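 note: 0% = vehicle only and 100% = reference agonist; nearly all actives have a fitted effect of over 70% in size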)
Procedure, shortened: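 ER-alpha-UAS-bla GripTite HEK 293 cells in medium with 2% charcoal/dextran-treated FBS were treated with compound titrations at 37 C for 18 hrs; beta-lactamase reporter read by CCF4 fluorescence after 2 hrs at RT.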

[3] = qHTS assay for small molecule antagonists of peroxisome proliferator-activated receptor delta signaling (AID 588535); settings: HEK293T PPARd-UAS-bla, beta-lactamase FRET ratio, 18 h; 460 nm channel;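 note: cells co-treated with a PPAR-delta agonist as stimulator during compound exposure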
Procedure, shortened: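 GeneBLAzer PPAR-delta-UAS-bla HEK293T cells in medium with 2% charcoal/dextran FBS were preincubated 5 hrs at 37 C, then given compounds, incubated 18 hrs at 37 C, and read by CCF4 beta-lactamase fluorescence; IC50 from Hill fits.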

[4] = biological target: Peroxisome proliferator-activated receptor gamma (Homo sapiens) (UniProt P37231); test: qHTS assay for small molecule agonists of peroxisome proliferator-activated receptor gamma signaling (AID 588536; active = well fitted curve in the direction sought with a large enough effect in the signal ratio, with a control signal flat, not every such curve was filed as active; the % refers to the signal ratio;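 note: 0% = DMSO basal wells and 100% = rosiglitazone at 2 µM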)
Procedure, shortened: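 HEK293 UAS-bla reporter line, 1% charcoal/dextran FBS; titration, 16 h, 37 C; CCF4 loading 2 h RT; fluorescence 460/530 nm. Normalized to rosiglitazone 2 uM = 100%, DMSO = 0%.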

[5] = biological target: Vitamin D3 receptor (Homo sapiens) (UniProt P11473); test: qHTS assay for small molecule agonists of vitamin D receptor signaling (AID 588543; calls by dose curve;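 note: 0% = DMSO basal and 100% = reference agonist control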)
Procedure, shortened: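 Agonist-mode beta-lactamase reporter: HEK293T VDR-UAS-bla cells in charcoal-stripped 2% FBS, compound series 16 h 37 C, CCF4 2 h RT. EC50 from Hill fit, scaled against DMSO and 50 nM calcitriol control.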

[6] = qHTS assay for small molecule agonists of retinoid X receptor alpha signaling (AID 588544; calls by dose curve; note: potency is the fitted concentration of half-maximal effect;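 for activation: 0% = DMSO basal wells and 100% = reference agonist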); settings: HEK293T RXRa-UAS-bla, beta-lactamase reporter, 18 h; 530 nm emission
[7] = biological target: Retinoic acid receptor RXR-alpha (Homo sapiens) (UniProt P19793); test: as above
[8] = biological target: Thyroid hormone receptor beta (Homo sapiens) (UniProt P10828); test: qHTS assay for small molecule agonists of thyroid hormone receptor beta signaling (AID 588545; calls by dose curve;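 note: 0% = DMSO only and 100% = 10 nM T3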)
Procedure, shortened: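 Beta-lactamase reporter activity under TR response element control is measured in HEK 293 cells after 18 hrs compound exposure. Signal is ratiometric CCF4 fluorescence, 460/530 nm.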

[9] = qHTS assay for small molecule antagonists of retinoid X receptor alpha signaling (AID 588546; active = well fitted inhibition curve with a large enough effect in the signal ratio, with a control signal flat, not every such curve was filed as active; the % refers to the signal ratio;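 note: cells stimulated with 9-cis-retinoic acid as agonist; % is set by controls: 0 for no effect and ±100 for the full control effect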); settings: HEK293T RXRa-UAS-bla, beta-lactamase ratio, antagonist mode; measured here: W530 green channel, cytotoxicity proxy
Procedure, shortened: (§1)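 Beta-lactamase reporter inhibition, read as CCF4 fluorescence ratio (ex 405, em 460/530 nm) after 2 h at RT. HEK293T UAS-bla cells, 2500/well, were stimulated with 9-cis-RA at 500 or 100 nM final alongside test compound for 18 h at 37 C.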

[10] = biological target: Retinoic acid receptor RXR-alpha (Homo sapiens) (UniProt P19793); test: as above; settings: HEK293T RXRa-UAS-bla, beta-lactamase ratio, antagonist mode
Procedure, shortened: as §1

[11] = biological target: Thyroid hormone receptor beta (Homo sapiens) (UniProt P10828); test: qHTS assay for small molecule antagonists of thyroid hormone receptor beta signaling (AID 588547; active = well fitted inhibition curve with a large enough effect in the signal ratio, with a control signal flat, not every such curve was filed as active; the % refers to the signal ratio;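 note: cells stimulated with 0.4 nM T3 agonist during compound exposure; series mostly up to about 77 µM; % is set by controls: 0 for no effect and ±100 for the full control effect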); settings: TR-UAS-bla HEK293, beta-lactamase ratio, antagonist mode, 18 h
Procedure, shortened: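 TR-UAS-bla GripTite HEK293 cells in 2% charcoal/dextran FBS medium were preincubated 4 h at 37 C, given compound (0.59 nM to 92 uM) plus 0.4 nM T3 (final) for 18 h, then CCF4 for 2 h at RT; Hill fit gave IC50.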

[12] = qHTS assay for small molecule activators of the nuclear factor-kappa B (NF-kB) signaling pathway (AID 651749; active = well fitted activation curve with a large enough effect in the signal ratio; the % refers to the signal ratio; note: series mostly up to about 77 µM; % of control where 0% means no effect); settings: NF-kB-bla ME-180 cells, beta-lactamase FRET ratio, 16 h; activation: stronger effect = higher value
Procedure, shortened: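 ME-180 cells stably carrying a beta-lactamase reporter under an NF-kB response element were exposed to compound or DMSO vehicle for 16 hr at 37C, 5% CO2. Pathway activation was read by FRET, since reporter expression disrupts FRET.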

[13] = qHTS assay for environmental chemicals that activate the Aryl hydrocarbon Receptor (AhR) signaling pathway (AID 651777); settings: 1A2-DRE human hepatoma cells, luciferase, 24 h; activation: stronger effect = higher value; note: % of control where 0% means no effect; nearly all actives have a fitted effect of over 15% in size
Procedure, shortened: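 Concentration–response screening used 1,200 1A2-DRE cells per well, 24 hr compound exposure (37 C, 5% CO2), and One-Glo luminescence as the AhR-driven CYP1A2 reporter signal.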

[14] = biological target: Peroxisome proliferator-activated receptor alpha (Homo sapiens) (UniProt Q07869); test: qHTS assay for small molecule agonists of the peroxisome proliferator-activated receptor alpha (PPARalpha) signaling pathway (AID 651778); settings: PathHunter PPARalpha complementation, chemiluminescence, 6 h; max response: stronger effect = higher value; note: % of control where 0% means no effect
Procedure, shortened: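 Cells plated at 2,000/well and held overnight at 37 C, 5% CO2, then compound added by pin tool for 6 hr; after PathHunter detection reagent and 60 min at room temperature, chemiluminescence from enzyme complementation was read.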

[15] = qHTS assay for small molecule agonists of the antioxidant response element (ARE) signaling pathway measured by Nrf2-dependant transcriptional activity (AID 720636; active = well fitted curve in the direction sought with a large enough effect in the repeat runs; an effect the other way counts as inactive or inconclusive;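 note: HepG2 cells with an ARE-driven luciferase reporter; % of control where 0% means no effect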)
Procedure, shortened: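 Attachment 6 hr at 37 C, then compound versus DMSO vehicle for 16 hr in ARE-luc HepG2 cells (1% dialyzed FBS); luminescence recorded 30 min after ONE-Glo addition at room temperature.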

[16] = qHTS assay for small molecule agonists of the antioxidant response element (ARE) signaling pathway measured by Nrf2-dependant transcriptional activity - cell viability counter screen (AID 720653; active = well fitted curve in the direction sought with a large enough effect in the repeat runs; an effect the other way counts as inactive or inconclusive; note: % is set by controls: 0 for no effect and ±100 for the full control effect); settings: ARE-bla HepG2 viability, CellTiter-Glo ATP luminescence, 16 h; max response: stronger effect = lower value
Procedure, shortened: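 ARE-bla HepG2 cells (2,000/well) rested 5 hrs at 37C/5% CO2, then exposed to compounds in DMSO for 16 hrs. Viability was read in the same wells as intracellular ATP by luminescence, 30 min at room temperature after reagent addition.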

[17] = qHTS assay for cell viability of HEK293 cells (AID 743288); settings: ATP luminescence (CellTiter-Glo), 18 h; max response: stronger effect = lower value; note: % is set by controls: 0 for no effect and ±100 for the full control effect; nearly all actives have a fitted effect of over 50% in size
Procedure, shortened: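 Total intracellular ATP, measured with a luciferase-coupled reagent, indicates the number of viable HEK293 cells. Exposure to test chemicals lasts 18 h at 37 C in 1,536-well format at 2,000 cells/well.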

[18] = qHTS assay for cell viability of the p53RE-bla HCT-116 cell line (AID 743292); note: % is set by controls: 0 for no effect and ±100 for the full control effect; nearly all actives have a fitted effect of over 55% in size
Procedure, shortened: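 Compound-exposed HCT-116 (p53RE-bla) cells, 4,000 per well, were kept 16 h at 37 C following a 5 h preincubation. Cell number was estimated from total ATP by CellTiter-Glo luminescence read after 30 min at room temperature.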

[19] = biological target: Nuclear receptor subfamily 1 group I member 2 (Rattus norvegicus) (UniProt Q9R1A7); test: qHTS assay for small molecule activators of the rat pregnane X receptor (rPXR) signaling pathway (AID 651751; call rule not given here; note: 0% is about no effect); settings: rPXR reporter cells, luciferase (One-Glo), 24 h
[20] = qHTS assay for small molecule activators of the human pregnane X receptor (PXR) signaling pathway (AID 720659; call rule not given here; note: 0% is about no effect)

Sequence of Estrogen receptor (Homo sapiens) (P03372 whole entry, looked up): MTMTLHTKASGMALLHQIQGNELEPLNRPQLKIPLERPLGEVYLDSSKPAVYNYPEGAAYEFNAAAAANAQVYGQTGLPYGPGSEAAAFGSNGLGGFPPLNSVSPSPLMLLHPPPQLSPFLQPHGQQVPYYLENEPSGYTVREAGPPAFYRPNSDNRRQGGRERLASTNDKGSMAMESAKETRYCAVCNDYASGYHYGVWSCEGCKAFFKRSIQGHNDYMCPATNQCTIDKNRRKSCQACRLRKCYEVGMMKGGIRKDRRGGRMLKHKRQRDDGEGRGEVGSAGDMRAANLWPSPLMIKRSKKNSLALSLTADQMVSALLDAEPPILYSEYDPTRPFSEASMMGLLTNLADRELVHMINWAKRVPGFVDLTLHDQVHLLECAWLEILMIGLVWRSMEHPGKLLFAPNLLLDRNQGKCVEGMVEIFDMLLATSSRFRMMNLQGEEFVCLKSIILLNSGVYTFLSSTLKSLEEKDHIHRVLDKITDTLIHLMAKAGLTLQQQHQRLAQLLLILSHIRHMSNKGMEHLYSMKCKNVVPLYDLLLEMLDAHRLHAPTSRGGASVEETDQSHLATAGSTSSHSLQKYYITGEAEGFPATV
Sequence of Vitamin D3 receptor (Homo sapiens) (P11473 whole entry, looked up): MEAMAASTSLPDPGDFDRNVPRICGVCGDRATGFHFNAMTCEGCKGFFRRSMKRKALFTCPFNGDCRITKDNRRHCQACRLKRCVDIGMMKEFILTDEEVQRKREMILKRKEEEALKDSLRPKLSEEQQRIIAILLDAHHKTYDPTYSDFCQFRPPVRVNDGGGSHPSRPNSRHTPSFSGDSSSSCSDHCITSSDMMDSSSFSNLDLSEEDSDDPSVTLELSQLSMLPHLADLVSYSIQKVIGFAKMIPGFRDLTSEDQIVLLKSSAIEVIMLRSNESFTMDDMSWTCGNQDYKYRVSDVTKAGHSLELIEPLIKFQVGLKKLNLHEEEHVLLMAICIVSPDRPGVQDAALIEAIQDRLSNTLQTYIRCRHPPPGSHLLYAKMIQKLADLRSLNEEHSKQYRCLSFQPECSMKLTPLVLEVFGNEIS
Sequence of Peroxisome proliferator-activated receptor alpha (Homo sapiens) (Q07869 whole entry, looked up): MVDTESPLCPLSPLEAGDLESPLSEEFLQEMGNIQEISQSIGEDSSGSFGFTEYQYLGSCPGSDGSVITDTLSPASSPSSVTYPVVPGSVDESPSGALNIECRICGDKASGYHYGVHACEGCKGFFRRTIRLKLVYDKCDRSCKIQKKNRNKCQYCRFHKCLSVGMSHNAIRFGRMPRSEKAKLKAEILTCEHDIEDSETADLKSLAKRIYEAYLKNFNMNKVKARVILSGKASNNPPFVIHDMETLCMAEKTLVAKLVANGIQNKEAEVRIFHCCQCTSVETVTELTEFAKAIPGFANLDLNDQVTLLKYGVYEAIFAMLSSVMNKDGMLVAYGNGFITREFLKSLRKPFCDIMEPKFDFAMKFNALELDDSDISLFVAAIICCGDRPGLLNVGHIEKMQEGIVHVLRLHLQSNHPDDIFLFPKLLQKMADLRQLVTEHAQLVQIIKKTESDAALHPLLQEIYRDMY
Sequence of Peroxisome proliferator-activated receptor gamma (Homo sapiens) (P37231 whole entry, looked up): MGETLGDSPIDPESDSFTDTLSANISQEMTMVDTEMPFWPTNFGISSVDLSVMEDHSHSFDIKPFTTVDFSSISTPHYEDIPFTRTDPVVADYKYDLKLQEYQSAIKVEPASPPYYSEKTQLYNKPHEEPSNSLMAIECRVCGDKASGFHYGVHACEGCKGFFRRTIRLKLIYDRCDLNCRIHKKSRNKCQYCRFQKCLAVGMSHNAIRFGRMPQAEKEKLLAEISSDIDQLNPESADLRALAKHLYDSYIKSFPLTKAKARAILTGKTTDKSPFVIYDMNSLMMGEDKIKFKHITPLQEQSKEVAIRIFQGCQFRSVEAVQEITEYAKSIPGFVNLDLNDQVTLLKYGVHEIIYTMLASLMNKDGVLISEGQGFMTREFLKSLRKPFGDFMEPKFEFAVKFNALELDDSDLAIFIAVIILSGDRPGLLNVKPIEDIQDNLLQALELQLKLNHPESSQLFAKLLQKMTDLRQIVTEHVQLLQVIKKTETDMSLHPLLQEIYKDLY
Sequence of Nuclear receptor subfamily 1 group I member 2 (Rattus norvegicus) (Q9R1A7 whole entry, looked up): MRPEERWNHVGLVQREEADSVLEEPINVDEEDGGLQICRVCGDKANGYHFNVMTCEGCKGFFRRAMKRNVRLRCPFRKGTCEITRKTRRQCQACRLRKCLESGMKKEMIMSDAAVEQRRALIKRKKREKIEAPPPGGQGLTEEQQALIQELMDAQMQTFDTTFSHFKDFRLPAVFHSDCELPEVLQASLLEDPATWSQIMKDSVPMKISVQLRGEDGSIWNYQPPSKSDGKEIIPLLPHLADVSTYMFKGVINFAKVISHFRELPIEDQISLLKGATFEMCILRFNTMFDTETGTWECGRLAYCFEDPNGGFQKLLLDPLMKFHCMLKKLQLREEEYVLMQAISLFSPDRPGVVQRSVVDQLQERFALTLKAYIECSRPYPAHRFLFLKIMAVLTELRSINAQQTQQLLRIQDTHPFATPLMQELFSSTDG
Sequence of Retinoic acid receptor RXR-alpha (Homo sapiens) (P19793 whole entry, looked up): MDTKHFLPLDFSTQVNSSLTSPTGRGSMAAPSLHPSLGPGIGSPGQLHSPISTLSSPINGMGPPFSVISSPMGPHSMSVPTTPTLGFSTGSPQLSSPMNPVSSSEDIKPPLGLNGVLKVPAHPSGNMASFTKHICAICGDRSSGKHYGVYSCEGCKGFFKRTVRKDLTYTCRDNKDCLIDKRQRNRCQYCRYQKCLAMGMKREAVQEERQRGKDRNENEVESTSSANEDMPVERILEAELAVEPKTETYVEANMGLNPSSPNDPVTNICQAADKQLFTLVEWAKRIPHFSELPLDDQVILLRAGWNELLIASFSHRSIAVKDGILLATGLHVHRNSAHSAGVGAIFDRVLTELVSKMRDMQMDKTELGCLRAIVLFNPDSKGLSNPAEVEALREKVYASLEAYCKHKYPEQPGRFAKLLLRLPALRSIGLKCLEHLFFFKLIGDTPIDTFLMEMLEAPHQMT
Sequence of Thyroid hormone receptor beta (Homo sapiens) (P10828 whole entry, looked up): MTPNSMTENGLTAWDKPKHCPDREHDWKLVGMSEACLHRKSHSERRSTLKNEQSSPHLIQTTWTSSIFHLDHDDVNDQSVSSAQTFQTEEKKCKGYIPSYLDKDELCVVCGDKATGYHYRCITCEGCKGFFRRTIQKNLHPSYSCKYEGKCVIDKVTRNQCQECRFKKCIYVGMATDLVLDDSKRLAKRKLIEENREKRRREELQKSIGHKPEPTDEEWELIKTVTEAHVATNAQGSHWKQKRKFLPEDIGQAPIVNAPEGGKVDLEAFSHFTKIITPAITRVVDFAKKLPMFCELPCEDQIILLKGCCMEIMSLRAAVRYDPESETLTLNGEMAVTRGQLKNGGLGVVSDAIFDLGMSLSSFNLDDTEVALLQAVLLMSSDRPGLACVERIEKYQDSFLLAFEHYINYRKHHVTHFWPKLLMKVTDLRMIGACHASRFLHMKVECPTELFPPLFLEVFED

NCCCCCCCCCCCC(=O)O
-5.4%: max response [6]
20.5%: max response [3]
-12%: max response [9]
inactive: Potency [1] | Potency [2] | outcome [4] | outcome [5] | Potency [7] | Potency [8] | max response [10] 2.61% | activity change % (negative = inhibition) [11] 11.2% | activation [12] -0.832% | activation [13] -1.28% | max response [14] -1.44% | Potency [15] | max response [16] 4.58% | max response [17] 6.09% | Potency [18] | max response [19] -0.534% | outcome [20]

C[Si](Cl)(Cl)c1ccccc1
inactive: Potency [1] | Potency [2] | outcome [4] | outcome [5] | Potency [7] | Potency [8] | max response [10] -4.88% | activation [13] 0.0847% | max response [14] -2.64% | Potency [15] | max response [16] -14.9% | max response [17] -2.42% | Potency [18] | max response [19] -3.28% | outcome [20]
44.2%: max response [3]
-17.5%: max response [6]
-2.11%: max response [9]

CCCCCCCCCCCCCCCCCCN
inactive: Potency [1] | Potency [2] | outcome [5] | Potency [8] | max response [10] 4.01% | activity change % (negative = inhibition) [11] 13% | activation [12] 0.495% | activation [13] 0.284% | max response [14] 0.121% | Potency [15] | max response [16] -7.69% | max response [17] 4.92% | Potency [18] | max response [19] -2.88% | outcome [20]
active: Potency [7] 15.8 µM
13.6%: max response [3]
-8.83%: max response [9]
-24%: max response [6]

CC1(C)CC(NCCCCCCNC2CC(C)(C)NC(C)(C)C2)CC(C)(C)N1
-2.83%: max response [6]
-10.1%: max response [9]
inactive: Potency [1] | Potency [2] | outcome [4] | outcome [5] | Potency [7] | Potency [8] | max response [10] 2.64% | activity change % (negative = inhibition) [11] -26.6% | activation [12] -3.22% | activation [13] 0.472% | max response [14] -0.876% | Potency [15] | max response [16] -7.27% | max response [17] -6.6% | Potency [18] | max response [19] 1.41% | outcome [20]

CCCCCCCCCCCCCCN
inactive: Potency [1] | Potency [2] | outcome [4] | outcome [5] | Potency [7] | Potency [8] | max response [10] -5.01% | activation [12] -1.74% | activation [13] -0.123% | max response [14] -1.81% | Potency [15] | max response [16] 4.41% | max response [17] -3.28% | Potency [18] | max response [19] 1.71% | outcome [20]
-5.44%: max response [9]
-7.23%: max response [3]
-19.1%: max response [6]

CCOC(=O)C1=NN(c2ccc(Cl)cc2Cl)C(C)(C(=O)OCC)C1 (stereo unspecified)
inactive: Potency [1] | Potency [2] | outcome [5] | Potency [7] | Potency [8] | activation [12] -1.4% | activation [13] -3.22% | max response [14] 0.459% | Potency [15] | max response [16] 0.425% | max response [17] -23.5% | Potency [18] | max response [19] -0.641%
-4.87%: max response [6]

CCc1cccc(C)c1N(C(=O)CS(=O)(=O)O)[C@@H](C)COC
inactive: Potency [1] | Potency [2] | outcome [4] | outcome [5] | Potency [7] | Potency [8] | max response [10] -22.6% | activity change % (negative = inhibition) [11] -18.4% | activation [12] -2.32% | activation [13] -0.669% | max response [14] -2.29% | Potency [15] | max response [16] -5.93% | max response [17] -5.4% | Potency [18] | max response [19] -5.94% | outcome [20]
24.1%: max response [3]
-8.42%: max response [6]
9.75%: max response [9]

CC1(C)[C@@H](C=C(Cl)Cl)[C@@H]1C(=O)OCc1cccc(Oc2ccccc2)c1
-10.2%: max response [9]
-21.4%: max response [3]
inactive: Potency [1] | Potency [2] | max response [10] -8.61% | activity change % (negative = inhibition) [11] 5.01% | activation [13] -0.62% | max response [14] -0.645% | Potency [15] | max response [16] -5.58% | max response [17] -11.2% | Potency [18]

CCCCCCCCCC(C)=O
-16.2%: max response [6]
26.8%: max response [3]
-6.07%: max response [9]
inactive: Potency [1] | Potency [2] | outcome [4] | outcome [5] | Potency [7] | Potency [8] | max response [10] -4.81% | activity change % (negative = inhibition) [11] -10.7% | activation [12] 0.316% | activation [13] 0.0383% | max response [14] 0.198% | Potency [15] | max response [16] -10.8% | max response [17] -5.17% | Potency [18] | max response [19] -2.12% | outcome [20]

CNc1nc(=O)n(C2CCC(O)CC2)c(=O)n1C (stereo unspecified)
-9.94%: max response [6]
-9.65%: max response [9]
29.9%: max response [3]
inactive: Potency [1] | Potency [2] | outcome [4] | Potency [7] | Potency [8] | max response [10] 4.66% | activity change % (negative = inhibition) [11] -13.9% | activation [12] -0.329% | activation [13] -1.26% | max response [14] -1.33% | Potency [15] | max response [16] -6.82% | max response [17] -1.62% | Potency [18] | max response [19] -0.414% | outcome [20]

N[C@@H]1[C@@H](O)[C@H](O)[C@@H](CO)O[C@H]1O
-16.6%: max response [9]
8.04%: max response [3]
inactive: Potency [1] | Potency [2] | outcome [4] | Potency [7] | Potency [8] | max response [10] 6.05% | activation [13] 2.2% | max response [14] -1.62% | Potency [15] | max response [16] -11.9% | max response [17] -8.29% | Potency [18] | max response [19] -3.38% | outcome [20]
-2.29%: max response [6]

COC(=O)c1ccccc1S(=O)(=O)NC(=O)Nc1nc(OC(F)F)cc(OC(F)F)n1
-7.16%: max response [9]
-18.5%: max response [3]
inactive: Potency [1] | Potency [2] | outcome [4] | outcome [5] | Potency [7] | Potency [8] | max response [10] -2.35% | activation [12] -2.94% | activation [13] -0.662% | max response [14] -0.141% | Potency [15] | max response [16] 4.57% | max response [17] 0.401% | Potency [18] | max response [19] 1.81% | outcome [20]
-18.6%: max response [6]
